Measurements taken from PubChem BioAssay AID1159580 (chemical genetic matrix, 2015).
The campaign covered roughly 5,500 compounds. About 2,000 (36%) were called active. Roughly 18% stayed inconclusive and do not appear here. No stated cut-off is given here; in the data, active means normalized growth mostly below about 0.91 (no sharp cut-off); inconclusive means no clear call, values can overlap the other calls; inactive means mostly above about 0.92. This is one part of the list.

Assay: chemical genetic growth profiling, strain panel (AID 1159580);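 further: tested at 20 µM; growth read once vehicle control cultures reached saturation at 30 °C; 1 = growth at the plate median or of vehicle wells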
Conditions: growth OD

Measured: normalized growth

NCC(N)C(=O)c1ccccc1 (stereo not drawn)
inactive: S. cerevisiae deletion strains, locus YJR043C, strain POL32, stronger effect = lower value 1.01 | S. cerevisiae deletion strains, locus YJR066W, strain TOR1, stronger effect = lower value 0.969 | S. cerevisiae deletion strains, locus YKL009W, strain mrt4, stronger effect = lower value 1.1 | S. cerevisiae deletion strains, locus YKL068W, stronger effect = lower value 1.03 | S. cerevisiae deletion strains, locus YKL085W, strain MDH1 (second series), stronger effect = lower value 1.02 | S. cerevisiae deletion strains, locus YKL085W, strain MDH1, stronger effect = lower value 1.02 | S. cerevisiae deletion strains, locus YKL160W, strain elf1, stronger effect = lower value 1.02 | S. cerevisiae deletion strains, locus YKL190W, strain CNB1, stronger effect = lower value 1.01 | S. cerevisiae deletion strains, locus YKR001C, strain vps1, stronger effect = lower value 0.979 | S. cerevisiae deletion strains, locus YKR026C, strain gcn3, stronger effect = lower value 1.02 | S. cerevisiae deletion strains, locus YKR091W, strain srl3, stronger effect = lower value 1.02 | S. cerevisiae deletion strains, locus YLL001W, strain dnm1, stronger effect = lower value 1.02 | S. cerevisiae deletion strains, locus YLL026W, stronger effect = lower value 1.03 | S. cerevisiae deletion strains, locus YLL041C, strain sdh2, stronger effect = lower value 1.02 | S. cerevisiae deletion strains, locus YLR027C, strain aat2, stronger effect = lower value 1.03 | S. cerevisiae deletion strains, locus YLR039C, strain RIC1, stronger effect = lower value 1.04 | S. cerevisiae deletion strains, locus YLR058C, strain SHM2, stronger effect = lower value 1.01 | S. cerevisiae deletion strains, locus YLR102C, strain apc9, stronger effect = lower value 0.992 | S. cerevisiae deletion strains, locus YLR113W, strain HOG1, stronger effect = lower value 0.949 | S. cerevisiae deletion strains, locus YLR221C, strain rsa3, stronger effect = lower value 1.04 | S. cerevisiae deletion strains, locus YLR258W, strain gsy2, stronger effect = lower value 1 | S. cerevisiae deletion strains, locus YLR262C, strain YPT6 (second series), stronger effect = lower value 1.03 | S. cerevisiae deletion strains, locus YLR262C, strain YPT6, stronger effect = lower value 1.06 | S. cerevisiae deletion strains, locus YLR268W, strain sec22, stronger effect = lower value 0.991 | S. cerevisiae deletion strains, locus YLR320W, strain mms22, stronger effect = lower value 1.04 | S. cerevisiae deletion strains, locus YLR330W, strain CHS5, stronger effect = lower value 1.04 | S. cerevisiae deletion strains, locus YLR342W, strain FKS1 (second series), stronger effect = lower value 0.985 | S. cerevisiae deletion strains, locus YLR342W, strain FKS1, stronger effect = lower value 1.01 | S. cerevisiae deletion strains, locus YLR357W, strain rsc2, stronger effect = lower value 1.03 | S. cerevisiae deletion strains, locus YLR370C, strain arc18, stronger effect = lower value 1.05 | S. cerevisiae deletion strains, locus YLR371W, strain rom2, stronger effect = lower value 1 | S. cerevisiae deletion strains, locus YLR384C, strain iki3, stronger effect = lower value 1.03 | S. cerevisiae deletion strains, locus YLR418C, strain cdc73, stronger effect = lower value 0.987 | S. cerevisiae deletion strains, locus YML016C, strain PPZ1, stronger effect = lower value 1 | S. cerevisiae deletion strains, locus YML032C, strain rad52, stronger effect = lower value 1.01 | S. cerevisiae deletion strains, locus YML120C, strain ndi1, stronger effect = lower value 1 | S. cerevisiae deletion strains, locus YML124C, strain tub3, stronger effect = lower value 1.01 | S. cerevisiae deletion strains, locus YMR058W, strain fet3, stronger effect = lower value 1.05 | S. cerevisiae deletion strains, locus YMR078C, strain ctf18, stronger effect = lower value 1.01 | S. cerevisiae deletion strains, locus YMR125W, strain sto1, stronger effect = lower value 1.01 | S. cerevisiae deletion strains, locus YMR129W, stronger effect = lower value 1.04 | S. cerevisiae deletion strains, locus YMR205C, strain PFK2, stronger effect = lower value 1.06 | S. cerevisiae deletion strains, locus YMR223W, strain ubp8, stronger effect = lower value 1.04 | S. cerevisiae deletion strains, locus YMR231W, strain pep5, stronger effect = lower value 1.03 | S. cerevisiae deletion strains, locus YMR307W, strain GAS1, stronger effect = lower value 0.964 | S. cerevisiae deletion strains, locus YNL067W, strain RPL9B, stronger effect = lower value 1 | S. cerevisiae deletion strains, locus YNL071W, strain lat1, stronger effect = lower value 1.02 | S. cerevisiae deletion strains, locus YNL153C, strain GIM3, stronger effect = lower value 1.01 | S. cerevisiae deletion strains, locus YNL183C, strain NPR1, stronger effect = lower value 0.901 | S. cerevisiae deletion strains, locus YNL209W, strain ssb2, stronger effect = lower value 1.03 | S. cerevisiae deletion strains, locus YNL233W, strain BNI4, stronger effect = lower value 1.02 | S. cerevisiae deletion strains, locus YNL248C, strain rpa49, stronger effect = lower value 1.03 | S. cerevisiae deletion strains, locus YNL250W, strain rad50, stronger effect = lower value 1.02 | S. cerevisiae deletion strains, locus YNL271C, strain bni1, stronger effect = lower value 1.01 | S. cerevisiae deletion strains, locus YNL298W, strain CLA4, stronger effect = lower value 1.01 | S. cerevisiae deletion strains, locus YNL307C, strain MCK1, stronger effect = lower value 0.996 | S. cerevisiae deletion strains, locus YNL322C, strain KRE1 (second series), stronger effect = lower value 1.01 | S. cerevisiae deletion strains, locus YNL322C, strain KRE1, stronger effect = lower value 1.01 | S. cerevisiae deletion strains, locus YNR049C, strain mso1, stronger effect = lower value 1.03 | S. cerevisiae deletion strains, locus YNR052C, strain pop2, stronger effect = lower value 0.994 | S. cerevisiae deletion strains, locus YOL012C, strain htz1 1.74 | S. cerevisiae deletion strains, locus YOL147C, strain pex11, stronger effect = lower value 0.993 | S. cerevisiae deletion strains, locus YOR001W, strain rrp6, stronger effect = lower value 1.04 | S. cerevisiae deletion strains, locus YOR061W, strain CKA2, stronger effect = lower value 1.01 | S. cerevisiae deletion strains, locus YOR069W, strain VPS5, stronger effect = lower value 1.01 | S. cerevisiae deletion strains, locus YOR070C, strain gyp1, stronger effect = lower value 1.04 | S. cerevisiae deletion strains, locus YOR080W, strain dia2, stronger effect = lower value 1.05 | S. cerevisiae deletion strains, locus YOR083W, strain WHI5, stronger effect = lower value 1.02 | S. cerevisiae deletion strains, locus YOR106W, strain vam3, stronger effect = lower value 1.02 | S. cerevisiae deletion strains, locus YOR136W, strain idh2, stronger effect = lower value 1.01 | S. cerevisiae deletion strains, locus YOR144C, strain elg1, stronger effect = lower value 0.996 | S. cerevisiae deletion strains, locus YOR184W, strain ser1, stronger effect = lower value 0.994 | S. cerevisiae deletion strains, locus YOR231W, strain MKK1, stronger effect = lower value 0.962 | S. cerevisiae deletion strains, locus YOR265W, strain rbl2, stronger effect = lower value 1.05 | S. cerevisiae deletion strains, locus YOR270C, strain vph1, stronger effect = lower value 1.11 | S. cerevisiae deletion strains, locus YOR290C, strain snf2, stronger effect = lower value 1 | S. cerevisiae deletion strains, locus YOR316C, strain cot1, stronger effect = lower value 0.993 | S. cerevisiae deletion strains, locus YPL051W, strain arl3, stronger effect = lower value 1.04 | S. cerevisiae deletion strains, locus YPL078C, strain atp4, stronger effect = lower value 1.02 | S. cerevisiae deletion strains, locus YPL106C, strain sse1, stronger effect = lower value 1.01 | S. cerevisiae deletion strains, locus YPL240C, strain hsp82, stronger effect = lower value 1.02 | S. cerevisiae deletion strains, locus YPL256C, strain CLN2, stronger effect = lower value 0.96 | S. cerevisiae deletion strains, locus YPR119W, strain clb2, stronger effect = lower value 0.999 | S. cerevisiae deletion strains, locus YPR141C, strain kar3, stronger effect = lower value 1.01 | S. cerevisiae deletion strains, locus YPR163C, strain tif3, stronger effect = lower value 0.995 | S. cerevisiae deletion strains, locus YPR167C, strain met16, stronger effect = lower value 1.01 | S. cerevisiae deletion strains, strain wtn01, stronger effect = lower value 0.999 | S. cerevisiae strains, strain wild type, stronger effect = lower value 1.02
